Experimental findings from PubChem BioAssay (NCATS) are described below.

The test system of one test is OV90. Nature of the test: Primary qHTS to identify gynecologic anti-cancer compounds using libraries of approved drugs and bioactive compounds (AID 1345084). Note: nearly all actives have a fitted effect of over 55% in size. Note: potency is the fitted concentration of half-maximal effect. The following applies: Gynecologic cancer cell panel viability, ATPlite luminescence, 48 h; series mostly up to 57.5 µM. The method in brief:
(§1)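 Cell viability after 48 h drug treatment, ATPlite luminescence readout; five doses.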

Another test deals with PA-1. The test is described as above. To be noted: Gynecologic cancer cell panel viability, ATPlite luminescence, 48 h; series mostly up to 57.5 µM. The essentials: as §1
On the technique in general: In ATP-based viability assays light output follows the ATP content of the culture.

Another test relates to SKOV3. The test is described as above. The following applies: Gynecologic cancer cell panel viability, ATPlite luminescence, 48 h; series mostly up to 57.5 µM. The method in brief: as §1
A further test relates to Tov-21-G. The test is described as above. To be noted: Gynecologic cancer cell panel viability, ATPlite luminescence, 48 h; series mostly up to 57.5 µM. The essentials:
as §1

The subject of another test is Tov112D. The test is described as above. The following applies: Gynecologic cancer cell panel viability, ATPlite luminescence, 48 h; series mostly up to 57.5 µM. The method in brief:
as §1

Test [1] in a line: Drug repurposing screens with cells derived from glioblastoma tumor samples (AID 1345199). For activity, negative = cell killing: % is set by controls: 0 for no effect and ±100 for the full control effect. Note: nearly all actives have a fitted effect of over 40% in size. Note: potency is the fitted concentration of half-maximal effect. The following applies: GBM patient neurospheres viability, ATP luminescence, 48 h. The essentials:
(§2)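 Four patient lines of CD133+ GBM neurospheres were screened at several concentrations; hits were retested in those lines plus three slower-growing GBM lines, using 48-hour treatment and ATP-based viability.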

For a further test, the system named is astro. Described as above. The following applies: viability, ATP luminescence, 48 h; series mostly up to 45.9 µM. The essentials:
as §2

Test [2] concerns the target Nuclear receptor subfamily 1 group I member 2 (Rattus norvegicus) (UniProt Q9R1A7). The test can be described thus: qHTS assay for small molecule activators of the rat pregnane X receptor (rPXR) signaling pathway (AID 651751; call rule not given here; note: 0% is about no effect). To be noted: rPXR reporter cells, luciferase (One-Glo), 24 h.
Test [3] in a line: qHTS assay for small molecule activators of the human pregnane X receptor (PXR) signaling pathway (AID 720659; call rule not given here; note: 0% is about no effect). (qHTS replaces the single test concentration by a dilution series.)
Test [4] is described as follows: qHTS assay to identify inhibitors of the type 1 interferon - major histocompatibility complex class I in skeletal muscle: Counter screen cell viability and HiBit confirmation (AID 1347412). Note: potency is the fitted concentration of half-maximal effect; nearly all actives have a fitted effect of over 60% in size. To be noted: iHSKM muscle cells + IFN-b, HiBiT or CellTiter-Glo, 24 h. The method in brief:
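After 24 h with human IFN-beta (4 ng/ml) and compound titrations (top 46 uM final, 1:3, 12 points), HLA-B HiBit myoblasts were lysed for either Nano-Glo HiBiT luminescence or CellTiter Glo viability on paired plates.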

Setting [5] is: at 20 µM (top of the series), tumour line C.
[6] abbreviates: at 21.2 µM (top of the series), tumour line B.
Where [7] appears, read: at 21.2 µM (top of the series), tumour line D.
Where [8] appears, read: at 45.9 µM (top of the series), tumour line B.
Where [9] appears, read: at 46.1 µM (top of the series), tumour line C.
[10] abbreviates: at 45.9 µM (top of the series), tumour line D.
[11] abbreviates: at 46 µM (top of the series), tumour line A.

Molecules are shown by their SMILES. Values joined by “and” are separate entries in the source; they are usually repeats but may differ in a detail not shown here. Identical values can stand only once. A number with no mark means an inactive call. Inconclusive results are not listed. Active and inactive are the calls of the source. Unless noted, calls come from the whole dose curve; as a rule, active = well fitted curve in the direction sought with a large enough effect; inconclusive = small, poorly fitted or top-dose-only effect, or another doubt; inactive = no such curve, though single readings can be large; an effect the other way counts as inactive or inconclusive.

Nuclear receptor subfamily 1 group I member 2 (Rattus norvegicus), sequence (Q9R1A7 whole entry, looked up): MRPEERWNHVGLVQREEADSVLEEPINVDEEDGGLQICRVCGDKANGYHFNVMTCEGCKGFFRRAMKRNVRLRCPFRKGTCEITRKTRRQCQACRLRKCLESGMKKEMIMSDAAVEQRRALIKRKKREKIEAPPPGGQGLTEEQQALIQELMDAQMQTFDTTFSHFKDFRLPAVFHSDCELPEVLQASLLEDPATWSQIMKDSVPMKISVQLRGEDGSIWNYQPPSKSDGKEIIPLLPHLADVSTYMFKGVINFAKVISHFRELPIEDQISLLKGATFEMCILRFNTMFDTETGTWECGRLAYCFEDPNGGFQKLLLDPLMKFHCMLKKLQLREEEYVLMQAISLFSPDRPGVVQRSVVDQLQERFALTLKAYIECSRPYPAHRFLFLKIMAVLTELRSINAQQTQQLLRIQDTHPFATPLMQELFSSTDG

As for `O=C(O)CCC(=O)c1ccc(-c2ccccc2)cc1`, the Potency entry in the test with OV90, in the test on PA-1, in the test on Tov-21-G and with astro was “inactive” in each case. Moreover, the outcome in the test with SKOV3 and in the test on Tov112D was inactive. The activity, negative = cell killing in [1] (setting [5]) was -5.86%; in [1] (setting [6]) it was -10%; in [1] (setting [7]), -17.7%.
In the case of `N[C@@H](Cc1cc(I)c(Oc2ccc(O)c(I)c2)c(I)c1)C(=O)O`, the Potency result in the test on OV90, in the test with PA-1, with Tov-21-G and in the test with astro was “inactive” in each case. Further, the outcome (with SKOV3; in the test with Tov112D; in test [3]) was inactive. Also, the activity, negative = cell killing in test [1] (setting [8]) is 0.914%; in test [1] (setting [9]), -18.1%. Further, in test [1] (tumour line A), the Potency is 11.2 µM (active). In addition, in [2], the max response is -4.55%.
Turning to `Oc1ccc(/C=C/c2cc(O)cc(O)c2)cc1`, the figures for the Potency in the test with Tov-21-G and with astro were 22.4 µM (active) and 4.47 µM (active), respectively. In addition, the max response in [2] was -2.85% and -10.8%.
In the case of `CSc1nc2cc(Oc3cccc(Cl)c3Cl)c(Cl)cc2[nH]1`, the activity, negative = cell killing in test [1] (setting [8]) was -12.6%.
Turning to `CCCCCCCCCCCC(=O)N(CCO)CCO`, the activity, negative = cell killing in [1] (setting [8]) is -26.4%.
Take `CO[C@H]1C[C@@H]2CC[C@@H](C)[C@@](O)(O2)C(=O)C(=O)N2CCCC[C@H]2C(=O)O[C@H]([C@H](C)C[C@@H]2CC[C@@H](OC(=O)C(C)(CO)CO)[C@H](OC)C2)CC(=O)[C@H](C)/C=C(\C)[C@@H](O)[C@@H](OC)C(=O)[C@H](C)C[C@H](C)/C=C/C=C/C=C/1C`: the Potency entry in the test with OV90, in the test with PA-1, with Tov-21-G and with astro was “inactive” each time. Further, in the test with Tov112D, the molecule was called inactive. In addition, the activity, negative = cell killing is -14.4% in [1] (setting [8]), -16% in test [1] (setting [10]), -25.2% in test [1] (setting [11]) and -22.5% in test [1] (setting [9]).
As to `O=C1c2ccccc2C(=O)c2c1ccc(O)c2O`, the Potency result with OV90, in the test on PA-1, in the test on Tov-21-G and in the test on astro was “inactive” throughout. The outcome in the test with Tov112D was inactive. For the same molecule, the activity, negative = cell killing in test [1] (setting [8]) is -22.8%; in [1] (setting [9]), -2.45%.
Regarding `COc1ccc(C[C@H](C)NC[C@@H](O)c2ccc(O)c(NC=O)c2)cc1`, the Potency entry in the test on OV90, in the test on PA-1 and in the test with Tov-21-G was “inactive” each time. For the same molecule, the values for the activity, negative = cell killing in test [1] (setting [10]) and in test [1] (setting [9]) were -10.9% and -28.7%, respectively. Further, the Potency in [1] (tumour line A) is 17.8 µM (active).
With `CC1CC(OC(=O)C(O)c2ccccc2)CC(C)(C)C1` (stereo not drawn), the Potency result with OV90, in the test with PA-1, with Tov-21-G and in the test with astro was “inactive” throughout. Also, the outcome in the test on SKOV3 and with Tov112D was inactive. The activity, negative = cell killing in [1] (setting [8]) is -16.2%; in [1] (setting [10]), 6.83%; in test [1] (setting [9]), -12.1%.
With `N=C(N)c1ccc(/C=C/c2ccc(C(=N)N)cc2O)cc1`, the figures for the activity, negative = cell killing in test [1] (setting [8]), in [1] (setting [10]) and in [1] (setting [9]) were -18.3%, -9.46% and -14.7%, respectively.
As for `COc1ccc(/C=N/NC(=O)c2ccncc2)c(C(=O)O)c1OC`, the activity, negative = cell killing in [1] (setting [8]) was -18.2%; in test [1] (setting [10]) it was 8.03%; in test [1] (setting [11]), -30.2%.
On to `C[C@H]1O[C@@H](O[C@H]2[C@@H](O)C[C@H](O[C@H]3[C@@H](O)C[C@H](O[C@H]4CC[C@@]5(C)[C@H](CC[C@@H]6[C@@H]5C[C@@H](O)[C@]5(C)[C@@H](C7=CC(=O)OC7)CC[C@]65O)C4)O[C@@H]3C)O[C@@H]2C)C[C@H](O)[C@@H]1O`, for which the Potency was 0.631 µM (active) in the test with OV90; 0.282 µM (active) in the test with PA-1; 0.1 µM (active) with Tov-21-G; 0.316 µM (active) in the test on astro; 0.0394 µM (active) in test [4]. Further, in test [2], the max response was -0.0646% and -4.92%. Moreover, in test [3], the molecule was called inactive.
With `O=C(Nc1ccc(O)cc1)c1ccccc1O`, in test [1] (setting [9]), the activity, negative = cell killing was -27.7%.
In the case of `C[C@]12CC[C@@H]3c4ccc(OC(=O)c5ccccc5)cc4CC[C@H]3[C@@H]1CC[C@@H]2O`, the Potency entry in the test on OV90, in the test on PA-1 and with Tov-21-G was “inactive” throughout. Moreover, the outcome with SKOV3 and in the test on Tov112D was inactive. Also, the activity, negative = cell killing in [1] (setting [8]) was -25.4%; in test [1] (setting [9]), -17.8%. For the same molecule, the Potency in [1] (tumour line A) was 11.2 µM (active).
For `CC(=O)Nc1ccc(NC(=S)NC(=O)c2ccc(C(C)(C)C)cc2)cc1`, the Potency entry with OV90 was “inactive”. Moreover, the figures for the Potency in the test on PA-1 and in the test with astro were 10 µM (active) and 3.98 µM (active), respectively.
Consider `COc1ccc2nc(NC(=O)Nc3ccccc3)sc2c1`, for which the Potency in the test with OV90 was 22.4 µM (active); with PA-1, 25.1 µM (active); in the test with astro it was 7.94 µM (active).
Turning to `Cc1c(N)nc([C@H](CC(N)=O)NC[C@H](N)C(N)=O)nc1C(=O)N[C@H](C(=O)N[C@H](C)[C@@H](O)[C@H](C)C(=O)N[C@H](C(=O)NCCc1nc(-c2nc(C(=O)NCCCCN=C(N)N)cs2)cs1)[C@@H](C)O)[C@@H](O[C@@H]1O[C@@H](CO)[C@@H](O)[C@H](O)[C@@H]1O[C@H]1O[C@H](CO)[C@@H](O)[C@H](OC(N)=O)[C@@H]1O)c1cnc[nH]1`, the activity, negative = cell killing in test [1] (setting [8]) was -16.7%; in test [1] (setting [9]), -15.4%.
Regarding `CN(C)CCOc1ccc(/C(=C(/CCCl)c2ccccc2)c2ccccc2)cc1`, the activity, negative = cell killing in test [1] (setting [9]) is -18.9%. The Potency is 8.91 µM (active) in test [1] (tumour line A) and 12.6 µM (active) in test [1] (tumour line D).
Take `Nc1ccc(N=Nc2ccccc2)c(N)n1`: the molecule was classed as inactive in the test on SKOV3 and in the test on Tov112D. Further, the Potency entry in the test with Tov-21-G is “inactive”.
Turning to `CCN(CC)C(=O)c1cccnc1`, the activity, negative = cell killing was -8.29% in test [1] (setting [8]) and -25.5% in [1] (setting [9]).
With `C#C[C@]1(O)CC[C@@H]2[C@H]3CCC4=CC(=O)CC[C@H]4[C@H]3C(=C)C[C@@]21CC`, the activity, negative = cell killing in test [1] (setting [8]) was 2.86%; in test [1] (setting [10]) it was -28.7%. For the same molecule, in test [1] (tumour line A), the Potency was 22.4 µM (active).
Consider `Nc1nc(NC2CC2)c2ncn([C@@H]3C=C[C@@H](CO)C3)c2n1`, for which the activity, negative = cell killing in [1] (setting [9]) was -22.1%. The Potency in test [1] (tumour line A) is 35.5 µM (active).
As to `O=C(O)Cc1cc(I)c(Oc2ccc(O)c(I)c2)c(I)c1`, the Potency entry in the test with OV90, with PA-1 and in the test on Tov-21-G was “inactive” throughout. The result with SKOV3 and in the test with Tov112D was inactive. The activity, negative = cell killing in test [1] (setting [5]) was -19.1%; in test [1] (setting [6]), 6.94%; in test [1] (setting [7]), 9.76%; in test [1] (at 21.3 µM (top of the series), tumour line A) it was -9.11%.
